Active and inactive are the calls of the source. How the source made its calls: active means hit-call score of the fitted dose curve at least 0.9, where 1 is the maximum; inactive means score below 0.9.
Assay: ATG_ERE_CIS: Attagene CIS-FACTORIAL HepG2 Assay for Estrogen Response Element (ERE) (AID 2282940)
Details: HepG2 ERE cis-reporter, Attagene RNA transcript; actives raise or lower the signal
Experimental: ATG_CIS is a cell-based, multiplexed-readout assay that uses HepG2, a human liver cell line, with measurements taken at 24 hours after chemical dosing in a 24-well plate.ATG_ERE_CIS is one of 52 assay component(s) measured or calculated from the ATG_CIS assay. It is designed to make measurements of mRNA induction, a form of inducible reporter, as detected with fluorescence intensity signals by Reverse transcription polymerase chain reaction (RT-PCR) and Capillary electrophoresis technology.Data from the assay component ATG_ERE_CIS was analyzed into 1 assay endpoint. This assay endpoint, ATG_ERE_CIS, was analyzed with bidirectional fitting relative to DMSO as the negative control and baseline of activity. Using a type of inducible reporter, measures of mRNA for gain or loss-of-signal activity can be used to understand the reporter gene at the transcription factor-level as they relate to the gene ESR1. Furthermore, this assay endpoint can be referred to as a primary readout, because this assay has produced multiple assay endpoints where this one serves a reporter gene function. To generalize the intended target to other relatable targets, this assay endpoint is annotated to the nuclear receptor intended target family, where the subfamily is steroidal.
Human liver HepG2 cells are transiently transfected with multiple reporter transcription units (MRTUs) in 6-well plates using FuGene 6 reagent (Roche; 3 ml FuGene/1 mg DNA). The MRTU constructs are regulated by a cis-regulating element (promoter). […] A major difference between the CIS and TRANS system is that in CIS activities of endogenous TFs are measured, whereas the TRANS assay evaluates changes in activities of exogenous, chimeric NR-Gal4 proteins. […] At the end of 24 hour incubation, total RNA was isolated using TriZol reagent (Invitrogen). The isolated RNA is then reverse-transcribed using oligo(dT) primer and Mo-MLV reverse transcriptase (Invitrogen) with DNAse I (Ambion) treatment for 30 min. The one-tenth of the produced cDNA was amplified by PCR using Taq DNA polymerase (Invitrogen) and two reporter sequence-specific primers. The PCR products were fluorescently labeled by primer extension with 6-arboxyfluorescein (6-FAM) 5'-labeled reporter sequence-specific primer (2 min at 95 C, 20 s at 68 C and 10 min at 72 C) and these products were digested with 5U of HpaI (New England Biolabs) for 2h at 37 C. The fragments were purified using Qiaquick PCR columns (Qiagen), analyzed on an ABI 3130xL genetic analyzer (Applied Biosystems) with peak positions identified by using a set of X-rhodamine (ROX)-labeled MapMarker1000 molecular weight standards (BioVentures). The raw capillary electrophoresis data was processed using Attagraph software (Attagene).
For `COc1ccccc1NC(=O)CC(C)=O`, the outcome was “inactive”. With `c1ccc(OCCOc2ccccc2)cc1` the outcome was “inactive”. With `O=C1OC2(c3ccc(O)cc3Oc3cc(O)ccc32)c2ccccc21` the outcome was “inactive”. For `c1ccc(Cc2ccccc2)cc1`, the AC50 was 100 µM (active). With `CC(=O)OCC=C(C)CCC=C(C)CCC=C(C)C` the AC50 was 25.1 µM (active). With `CCCCCC(=O)O[C@]1(C(C)=O)CC[C@H]2[C@@H]3CCC4=CC(=O)CC[C@]4(C)[C@H]3CC[C@@]21C` the outcome was “inactive”. In the case of `[O-]/[N+](=N\O)c1ccccc1`, the AC50 is reported as 27.7 µM (active). With `CN(C)C(=O)Nc1ccccc1` the outcome was “inactive”. With `CC(O)CNCC(C)O` (stereo not given) the outcome was “inactive”. In the case of `CCCCCCCCOS(=O)(=O)O`, the AC50 is reported as 135 µM (active). For `CC/C=C\CCCCO`, the outcome was “inactive”. With `FC(F)(F)c1ccc(Cl)c(Cl)c1` the outcome was “inactive”. With `N#CCCNCCC#N` the outcome was “inactive”. For `COc1ccc(C(C)=O)cc1`, the outcome was “inactive”. In the case of `CCCO[Si](OCCC)(OCCC)OCCC`, the outcome is reported as “inactive”. With `CC(C)COC(=O)c1ccccc1O` the outcome was “inactive”. In the case of `[Na+]`, the outcome is reported as “inactive”. With `O=C(O)CS` the outcome was “inactive”. For `c1coc(CNc2ncnc3nc[nH]c23)c1`, the outcome was “inactive”. For `CCC(C)C1CCCCC1=O` (stereo not given), the outcome was “inactive”. In the case of `COC(=O)C(C)Oc1ccc(Oc2ncc(C(F)(F)F)cc2Cl)cc1` (stereo not given), the outcome is reported as “inactive”. In the case of `CC(C)Cc1ccc(C(C)C(=O)O)cc1` (stereo not given), the AC50 is reported as 10.6 µM (active). For `CCCCOCC(C)OCC(C)O` (stereo not given), the outcome was “inactive”. With `CC1COC(=O)O1` (stereo not given) the outcome was “inactive”. In the case of `Cc1cc(N)n(-c2ccccc2)n1`, the outcome is reported as “inactive”. In the case of `CC12CCC(C1)C(C)(C)C2O` (stereo not given), the outcome is reported as “inactive”. For `CCCCCCCCCC(=O)OCC`, the outcome was “inactive”. For `CC(=O)c1ccc(C)cc1`, the outcome was “inactive”. With `S=c1[nH][nH]c(=S)s1` the outcome was “inactive”. With `CC1=CCC(=C(C)C)CC1` the AC50 was 60 µM (active). In the case of `CC(=O)N(C)C`, the outcome is reported as “inactive”. With `CC1(C)CC(N)CC(C)(CN)C1` (stereo not given) the outcome was “inactive”. In the case of `CCCCCC1CCC(=O)O1` (stereo not given), the outcome is reported as “inactive”. In the case of `O=S(=O)(O)c1cc(S(=O)(=O)O)c2c(N=Nc3ccccc3)c(O)ccc2c1`, the outcome is reported as “inactive”. For `CC(=O)CCc1ccc(O)cc1`, the outcome was “inactive”. With `Cc1cccc(C)c1` the outcome was “inactive”. With `C=CCOCC(O)CO` (stereo not given) the outcome was “inactive”. For `CCOCC(C)O` (stereo not given), the outcome was “inactive”. For `C=COCC1CCC(COC=C)CC1` (stereo not given), the outcome was “inactive”. With `O=S1(=O)CC(Cl)(Cl)C(Cl)(Cl)C1` the outcome was “inactive”.

Reference: PubChem BioAssay (EPA / NIEHS)
